Experimental data as given in PubChem BioAssay AID1159580 (chemical genetic matrix, 2015).
Among all 5,500 compounds or so, about 2,000 (36%) were called active. About 18% were inconclusive and are not listed. Rule as the data show it: active = normalized growth mostly below about 0.91 (no sharp cut-off); inconclusive = no clear call, values can overlap the other calls; inactive = mostly above about 0.92. The list shows a part of the results.

Test: chemical genetic growth profiling, strain panel (AID 1159580);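 also: tested at 20 µM; growth read once vehicle control cultures reached saturation at 30 °C; 1 = growth at the plate median or of vehicle wells; lower values mean less growth of the strain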
Conditions: growth OD

Measured: normalized growth

O=C(O)COc1ccc(Cl)cc1Cl
inactive: S. cerevisiae deletion strains, locus YJR043C, strain POL32, hits give low values 1.02 | S. cerevisiae deletion strains, locus YJR075W, strain HOC1, hits give low values 1.02 | S. cerevisiae deletion strains, locus YKL009W, strain mrt4, hits give low values 1.04 | S. cerevisiae deletion strains, locus YKL068W, hits give low values 1.01 | S. cerevisiae deletion strains, locus YKL085W, strain MDH1 (second series), hits give low values 1.01 | S. cerevisiae deletion strains, locus YKL085W, strain MDH1, hits give low values 1.01 | S. cerevisiae deletion strains, locus YKL160W, strain elf1, hits give low values 0.996 | S. cerevisiae deletion strains, locus YKL190W, strain CNB1, hits give low values 1.02 | S. cerevisiae deletion strains, locus YKR001C, strain vps1, hits give low values 1.04 | S. cerevisiae deletion strains, locus YKR026C, strain gcn3, hits give low values 0.988 | S. cerevisiae deletion strains, locus YKR091W, strain srl3, hits give low values 0.999 | S. cerevisiae deletion strains, locus YLL001W, strain dnm1, hits give low values 1 | S. cerevisiae deletion strains, locus YLL026W, hits give low values 0.988 | S. cerevisiae deletion strains, locus YLL041C, strain sdh2, hits give low values 0.995 | S. cerevisiae deletion strains, locus YLR027C, strain aat2, hits give low values 0.993 | S. cerevisiae deletion strains, locus YLR039C, strain RIC1, hits give low values 1.04 | S. cerevisiae deletion strains, locus YLR058C, strain SHM2, hits give low values 1.01 | S. cerevisiae deletion strains, locus YLR102C, strain apc9, hits give low values 1.03 | S. cerevisiae deletion strains, locus YLR221C, strain rsa3, hits give low values 0.989 | S. cerevisiae deletion strains, locus YLR258W, strain gsy2, hits give low values 0.994 | S. cerevisiae deletion strains, locus YLR262C, strain YPT6 (second series), hits give low values 0.996 | S. cerevisiae deletion strains, locus YLR262C, strain YPT6, hits give low values 1.08 | S. cerevisiae deletion strains, locus YLR268W, strain sec22, hits give low values 1.02 | S. cerevisiae deletion strains, locus YLR320W, strain mms22, hits give low values 0.991 | S. cerevisiae deletion strains, locus YLR330W, strain CHS5, hits give low values 1.01 | S. cerevisiae deletion strains, locus YLR342W, strain FKS1 (second series), hits give low values 1.03 | S. cerevisiae deletion strains, locus YLR342W, strain FKS1, hits give low values 1 | S. cerevisiae deletion strains, locus YLR357W, strain rsc2, hits give low values 0.989 | S. cerevisiae deletion strains, locus YLR370C, strain arc18, hits give low values 0.994 | S. cerevisiae deletion strains, locus YLR371W, strain rom2, hits give low values 1.03 | S. cerevisiae deletion strains, locus YLR384C, strain iki3, hits give low values 0.997 | S. cerevisiae deletion strains, locus YLR418C, strain cdc73, hits give low values 1.06 | S. cerevisiae deletion strains, locus YML016C, strain PPZ1, hits give low values 1.01 | S. cerevisiae deletion strains, locus YML032C, strain rad52, hits give low values 1.04 | S. cerevisiae deletion strains, locus YML120C, strain ndi1, hits give low values 0.989 | S. cerevisiae deletion strains, locus YML124C, strain tub3, hits give low values 1.02 | S. cerevisiae deletion strains, locus YMR058W, strain fet3, hits give low values 0.999 | S. cerevisiae deletion strains, locus YMR078C, strain ctf18, hits give low values 1.02 | S. cerevisiae deletion strains, locus YMR125W, strain sto1, hits give low values 0.993 | S. cerevisiae deletion strains, locus YMR129W, hits give low values 0.996 | S. cerevisiae deletion strains, locus YMR205C, strain PFK2, hits give low values 0.984 | S. cerevisiae deletion strains, locus YMR223W, strain ubp8, hits give low values 1.03 | S. cerevisiae deletion strains, locus YMR231W, strain pep5, hits give low values 0.992 | S. cerevisiae deletion strains, locus YMR263W, strain SAP30, hits give low values 1.01 | S. cerevisiae deletion strains, locus YMR307W, strain GAS1, hits give low values 1.04 | S. cerevisiae deletion strains, locus YNL067W, strain RPL9B, hits give low values 1.02 | S. cerevisiae deletion strains, locus YNL071W, strain lat1, hits give low values 1.01 | S. cerevisiae deletion strains, locus YNL128W, strain TEP1, hits give low values 1.02 | S. cerevisiae deletion strains, locus YNL153C, strain GIM3, hits give low values 0.993 | S. cerevisiae deletion strains, locus YNL209W, strain ssb2, hits give low values 1 | S. cerevisiae deletion strains, locus YNL233W, strain BNI4, hits give low values 1.03 | S. cerevisiae deletion strains, locus YNL248C, strain rpa49, hits give low values 0.989 | S. cerevisiae deletion strains, locus YNL250W, strain rad50, hits give low values 1.02 | S. cerevisiae deletion strains, locus YNL271C, strain bni1, hits give low values 1.02 | S. cerevisiae deletion strains, locus YNL298W, strain CLA4, hits give low values 1.04 | S. cerevisiae deletion strains, locus YNL307C, strain MCK1, hits give low values 1.03 | S. cerevisiae deletion strains, locus YNL322C, strain KRE1 (second series), hits give low values 0.994 | S. cerevisiae deletion strains, locus YNL322C, strain KRE1, hits give low values 1.01 | S. cerevisiae deletion strains, locus YNR049C, strain mso1, hits give low values 0.993 | S. cerevisiae deletion strains, locus YNR052C, strain pop2, hits give low values 1.03 | S. cerevisiae deletion strains, locus YOL006C, strain TOP1, hits give low values 1.08 | S. cerevisiae deletion strains, locus YOL012C, strain htz1 1.3 | S. cerevisiae deletion strains, locus YOL147C, strain pex11, hits give low values 1.02 | S. cerevisiae deletion strains, locus YOR001W, strain rrp6, hits give low values 0.993 | S. cerevisiae deletion strains, locus YOR061W, strain CKA2, hits give low values 1.01 | S. cerevisiae deletion strains, locus YOR069W, strain VPS5, hits give low values 1.01 | S. cerevisiae deletion strains, locus YOR070C, strain gyp1, hits give low values 1 | S. cerevisiae deletion strains, locus YOR080W, strain dia2, hits give low values 0.996 | S. cerevisiae deletion strains, locus YOR083W, strain WHI5, hits give low values 0.998 | S. cerevisiae deletion strains, locus YOR106W, strain vam3, hits give low values 0.994 | S. cerevisiae deletion strains, locus YOR136W, strain idh2, hits give low values 1.02 | S. cerevisiae deletion strains, locus YOR144C, strain elg1, hits give low values 1.02 | S. cerevisiae deletion strains, locus YOR184W, strain ser1, hits give low values 1.03 | S. cerevisiae deletion strains, locus YOR265W, strain rbl2, hits give low values 0.992 | S. cerevisiae deletion strains, locus YOR270C, strain vph1, hits give low values 1.01 | S. cerevisiae deletion strains, locus YOR290C, strain snf2, hits give low values 1 | S. cerevisiae deletion strains, locus YOR316C, strain cot1, hits give low values 1.03 | S. cerevisiae deletion strains, locus YPL051W, strain arl3, hits give low values 0.993 | S. cerevisiae deletion strains, locus YPL055C, strain LGE1, hits give low values 1.03 | S. cerevisiae deletion strains, locus YPL078C, strain atp4, hits give low values 0.999 | S. cerevisiae deletion strains, locus YPL106C, strain sse1, hits give low values 0.983 | S. cerevisiae deletion strains, locus YPL240C, strain hsp82, hits give low values 0.993 | S. cerevisiae deletion strains, locus YPL241C, strain CIN2, hits give low values 1.01 | S. cerevisiae deletion strains, locus YPR119W, strain clb2, hits give low values 1.01 | S. cerevisiae deletion strains, locus YPR141C, strain kar3, hits give low values 1.03 | S. cerevisiae deletion strains, locus YPR163C, strain tif3, hits give low values 1.02 | S. cerevisiae deletion strains, locus YPR167C, strain met16, hits give low values 1.03 | S. cerevisiae deletion strains, strain wtn01, hits give low values 1.02 | S. cerevisiae strains, strain wild type, hits give low values 1.01
